# BAZ2B inh = qHTS Assay for Inhibitors of BAZ2B. AlphaScreen BAZ2B-H3K14Ac peptide displacement. Potency, µM (highest dose often 114 µM), inactives show top-dose activity change, negative = inhibition, actives largely listed as inhibitors. 360,000 tested, 4.4% active. AID 504333, 2011. Bromodomain adjacent to zinc finger domain protein 2B (Homo sapiens), Q9UIF8; further: on the % scale 0 is the no-effect control and ±100 the full control effect; nearly all actives have a fitted effect of over 60% in size
#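 Inhibition is scored as reduced AlphaScreen emission. The BAZ2B/b-H3(5-23)K14Ac complex (50 nM each) in PBS pH 7.4, 0.01% Tween-20 meets compound (up to 110 uM) for 30 min at RT before bead addition.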
# L3MBTL1 inh = qHTS Assay for the Inhibitors of L3MBTL1; Lethal(3)malignant brain tumor-like protein 1 (Homo sapiens), Q9Y468; AlphaScreen L3MBTL1–H3K9me1 peptide binding; Potency, µM (highest dose often 57.1 µM), for the others: at the highest dose activity, negative = inhibition, most hits filed as inhibitors; 230,000 tested, 0.66% active; further: on the % scale 0 is the no-effect control and ±100 the full control effect; nearly all actives have a fitted effect of over 60% in size
# Target sequence (Q9Y468 whole entry, looked up): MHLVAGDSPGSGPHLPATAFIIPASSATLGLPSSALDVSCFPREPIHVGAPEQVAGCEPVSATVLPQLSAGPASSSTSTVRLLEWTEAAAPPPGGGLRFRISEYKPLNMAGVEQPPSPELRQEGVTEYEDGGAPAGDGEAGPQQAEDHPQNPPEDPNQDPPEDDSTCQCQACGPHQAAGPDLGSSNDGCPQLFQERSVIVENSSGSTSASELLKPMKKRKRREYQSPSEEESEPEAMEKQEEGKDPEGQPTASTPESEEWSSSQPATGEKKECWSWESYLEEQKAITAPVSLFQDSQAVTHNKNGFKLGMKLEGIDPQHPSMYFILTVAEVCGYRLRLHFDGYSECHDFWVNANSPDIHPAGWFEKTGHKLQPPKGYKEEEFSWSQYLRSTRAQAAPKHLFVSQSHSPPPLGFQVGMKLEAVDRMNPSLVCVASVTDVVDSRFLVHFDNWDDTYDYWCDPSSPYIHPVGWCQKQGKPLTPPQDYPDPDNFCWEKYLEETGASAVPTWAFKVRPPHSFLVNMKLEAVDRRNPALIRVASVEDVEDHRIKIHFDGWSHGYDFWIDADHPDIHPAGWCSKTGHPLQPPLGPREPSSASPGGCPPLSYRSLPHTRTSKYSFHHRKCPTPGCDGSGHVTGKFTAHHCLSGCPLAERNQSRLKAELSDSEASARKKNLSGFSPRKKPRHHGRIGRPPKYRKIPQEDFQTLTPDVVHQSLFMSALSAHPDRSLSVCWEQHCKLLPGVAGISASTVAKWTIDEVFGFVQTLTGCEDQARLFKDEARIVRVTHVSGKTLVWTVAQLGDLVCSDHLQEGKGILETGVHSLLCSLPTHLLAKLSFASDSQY
#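 AlphaScreen proximity signal between nickel-chelate acceptor and streptavidin donor beads (final 10 ug/mL) reports binding of 50 nM L3MBTL1 to 75 nM biotin-H3 K9me1 peptide; complex incubated with compounds 30 min at room temperature; cefsulodin titration as control.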
# HP1b binding inh = HTS for Inhibitors of HP1-beta Chromodomain Interactions with Methylated Histone Tails | 390,000 tested, 0.56% active | Potency, µM (titrated, usually from 114 µM), for the others: at the top dose activity change, negative = inhibition, hits mostly inhibitors | AlphaScreen HP1-beta / biotin-H3K9me3 peptide binding; further: nearly all actives have a fitted effect of over 70% in size
#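 HP1-beta protein (50 nM final) preincubated 30 min at room temperature with biotinylated H3(1-18)K9me3 peptide (50 nM) in PBS pH 7.4, 0.01% Tween-20, then compound added for 30 min. AlphaScreen streptavidin donor/nickel chelate acceptor beads (10 ug/mL final), 30 min dark, luminescence read.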
# Sfp inh = qHTS Assay for Inhibitors of Bacillus subtilis Sfp phosphopantetheinyl transferase (PPTase); 4'-phosphopantetheinyl transferase ffp (Bacillus subtilis), Q9F4F7; 310,000 tested, 3.5% active; AID 1490, 2009; Potency, µM, for the others: largest response in the series, negative = inhibition, actives largely listed as inhibitors; Biochemical Sfp PPTase activity, qHTS;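 further: the enzyme is Sfp with the accession as filed and its product quenches rhodamine fluorescence; 0% = enzyme reaction without inhibitor and -100% = no enzyme wells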
#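 With Hepes-Na pH 7.6 buffer containing 10 mM MgCl2, Sfp (15 nM) modified BHQ-2-YbbR (12.5 uM) using rhodamine-CoA (5 uM). Two reads 30 minutes apart at 525/598 nm yielded each well's rate.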
# G9a inh = qHTS Assay for Inhibitors of Histone Lysine Methyltransferase G9a | Histone-lysine N-methyltransferase EHMT2 (Homo sapiens), Q96KQ7 | G9a H3K9 monomethylation, AlphaScreen, 2 h | Potency, µM (titrated, usually from 102 µM), without a hit: top-dose activity, negative = inhibition, usual class: inhibitors | 350,000 tested, 8.8% active | AID 504332, 2011; further: on the % scale 0 is the no-effect control and ±100 the full control effect; nearly all actives have a fitted effect of over 75% in size
#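 AlphaScreen detection with an anti-monomethyl H3K9 antibody quantified product after a 2 h room-temperature reaction containing 500 nM biotinylated H3K9 peptide, 20 µM SAM and 20 nM enzyme, which had been preincubated 15 min with compound.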
# JMJD2A Tudor = qHTS Assay for Inhibitors of JMJD2A-Tudor Domain. AlphaScreen JMJD2A-Tudor / H3K4me3 peptide binding. Potency, µM (highest dose often 114 µM), inactives show top-dose activity change, negative = inhibition, actives largely listed as inhibitors. 390,000 tested, 4.4% active. AID 504339, 2011; further: on the % scale 0 is the no-effect control and ±100 the full control effect; nearly all actives have a fitted effect of over 50% in size
# * = called active by the depositor; ? = inconclusive; nt = no result given; ! = not active in a repeat; [ ] = dose if it differs, or a comment. An excerpt weighted towards active compounds, which were near 12% of everything screened. The call rests on the fitted dose curve; in most records, active means well fitted curve in the direction sought with a large enough effect; inconclusive means small, poorly fitted or top-dose-only effect, or another doubt; inactive means no such curve, though single readings can be large; an effect the other way counts as inactive or inconclusive. Potency means the concentration at half of the fitted maximal effect.
SMILES,BAZ2B inh,L3MBTL1 inh,HP1b binding inh,Sfp inh,G9a inh,JMJD2A Tudor
O=C(O)CCCC[C@@H]1SC[C@@H]2NC(=O)N[C@@H]21,nt,nt,-72%,nt,nt,?
c1ccc(C[C@@H](c2ccccc2)N2CCCCC2)cc1,nt,nt,nt,-2%,nt,nt
CCc1ccccc1N1C(=O)CC(=O)NC1=O,-13%,nt,22%,-17%,-19%[59 µM],-12%
CCc1ccc(N2NC(=O)/C(=C/C=C/c3ccco3)C2=O)cc1,?,-10%,-31%,4%,8.9µM*,?
CCOC(=O)c1cnc2c(ccc3ccccc32)c1Nc1ccc(C(C)=O)cc1,2%,nt,31%,nt,-46%[59 µM],-13%
CCCCn1c(NS(=O)(=O)c2ccccc2)c(C(=O)OCC)c2nc3ccccc3nc21,-31%,4.5µM*,67%,9%,?,21%
NC[C@@H]1O[C@H](OC2[C@@H](CO)O[C@@H](OC3[C@H](O)[C@H](N)C[C@H](N)[C@H]3OC3O[C@H](CO)[C@@H](O)[C@H](O)[C@@H]3N)[C@H]2O)C(N)[C@H](O)[C@@H]1O (stereo partly drawn),nt,nt,nt,12%,23%[59 µM],nt
COc1ccc(OCC(=O)N2CCN(CC3CC4C=CC3C4)CC2)cc1 (stereo not drawn),50µM*,2%,?,-23%,18µM*,5.6µM*
COc1ccc(N2C(=O)NC(=O)/C(=C/c3ccc4c(c3)Cc3ccccc3-4)C2=O)cc1,35µM*,nt,nt,56µM*,3.5µM*,nt
O=C(O)CCC(=O)NCCC1=c2ccccc2=N/C1=C\c1c(O)n(Cc2ccc(F)cc2)c(=S)[nH]c1=O,32µM*,-21%,32µM*,35µM*,nt,32µM*
O=c1c2ccccc2nc(-c2ccccc2F)n1-c1ccccc1,-2%,-3%,21%,1%,nt,-10%
COc1ccccc1N1CCN(C2CCN(C(=O)c3cccs3)CC2)CC1,-34%,-14%,-53%,-11%,28µM*,7.1µM*
CN1CCCCC1c1ccc(-c2cccnc2)nc1 (stereo not drawn),?,7%,32%,-3%,-118%[59 µM],-18%
S=c1[nH]nc(-c2ccccc2)n1C1C=CCCC1 (stereo not drawn),-3%,-7%,5%,-18%,?,3.2µM*
COc1ccc(CN2C(=O)CC(=O)NC2=O)cc1,0%,-10%,28%,-4%,-15%,-5%
COc1cccc(CN2CCNCC2)c1OC,?,-2%,23%,-7%,-3%,-16%
Cc1cc(=O)n2[nH]c(C)cc2n1,5%,nt,61%,18%,-34%,-7%[11.4 µM]
Oc1cccc(Nc2ncnc3sc4c(c23)CCCC4)c1,-2%,nt,-1%[57 µM],nt,-30%[59 µM],89µM*
COC(=O)[C@H]1[C@H]2C[C@@H]3c4[nH]c5cc(OC)ccc5c4CCN3C[C@H]2C[C@@H](OC(=O)/C=C/c2cc(OC)c(OC)c(OC)c2)[C@@H]1OC,?,?,-22%,nt,8.9µM*,28µM*
CCN(CC)CCCCN1c2ccccc2Oc2ccc(Cl)cc21,nt,nt,nt,-20%,nt,nt
N[C@@H](Cn1ccc(=O)c(O)c1)C(=O)O,nt,nt,nt,nt,10µM*,nt
COc1ccc2nc(NC(=O)c3nc(S(=O)(=O)Cc4cccc(C)c4)ncc3Cl)sc2c1,-16%,nt,41%,nt,-5%[59 µM],-17%
OCC(O)Cc1ccc2c(c1)OCO2 (stereo not drawn),nt,nt,nt,5%,-19%[2.33 µM],nt
CN1C(=O)C(=Cc2ccc(N3CCOCC3)o2)C(=O)N(C)C1=S,?,-5%,-22%,6%,-4%,-19%
COc1ccc(CN2CCN(c3ccccc3F)CC2)cc1O,?,nt,?,-15%,10µM*,3.2µM*
SMILES,BAZ2B inh,L3MBTL1 inh,HP1b binding inh,Sfp inh,G9a inh,JMJD2A Tudor
COc1cc(N2CCOCC2)ccc1/C=C1\C(=O)NC(=O)N(Cc2cccs2)C1=O,1%,nt,20%,1%,32µM*,-19%
COc1ccc(CN2CCN(C(=O)Cc3ccccc3)CC2)cc1Br,?,-2%,?,89µM*,nt,25µM*
CC(C)(C)NCC(O)c1cc(Cl)c(N)c(C(F)(F)F)c1 (stereo not drawn),nt,nt,nt,14%,-45%[12.7 µM],nt
Cc1ccc(NP(=O)(c2ccccc2)c2nc3ccccc3s2)cc1 (stereo not drawn),-23%,nt,10%,5%,25µM*,-16%
O[C@@H]1[C@H](O)[C@H]2[C@@H](O)CCN2C[C@@H]1O,nt,nt,nt,-16%,nt,nt
CC(C)CN1CC[C@@]2(CCCN(C(=O)Oc3ccccc3)C2)C1,nt,nt,nt,-4%,6%[12.7 µM],nt
CC[C@H](/C=C/[C@@H](C)[C@H]1CC[C@H]2C3CC=C4C[C@@H](O)CC[C@]4(C)C3CC[C@]12C)C(C)C (stereo partly drawn),nt,nt,nt,34%,nt,nt
COC(=O)c1ccccc1OC(=O)c1ccc(Br)o1,12%,3%[11.4 µM],50%,5%,1%[12.7 µM],-9%
O=[N+]([O-])c1cccc(CN2CCN(Cc3ccc(Cl)cc3)CC2)c1,20µM*,-20%,?,?,3.5µM*,0.79µM*
N#Cc1cccc(NC(=O)c2sc3nc4c(cc3c2N)N2CCC4CC2)c1,5%,nt,57%,nt,1%[59 µM],17%
CC(=O)C1(c2ccccc2)CCN(C(=O)C2CCC(=O)N(CCc3cccc(F)c3)C2)CC1 (stereo not drawn),-2%,nt,24%,19%,75%,-6%
C=CCn1c(O)c(C(CC)=NCCN2CCOCC2)c(=O)[nH]c1=O,?,1%,79%,5%,40µM*,-32%
COc1cc(/C=C2/C(=O)N(c3ccccc3)N=C2C)ccc1OS(=O)(=O)c1ccccc1,28µM*,?,nt,-22%,35µM*,nt
O=C(CCC(=O)Nc1ccccc1Cl)N/N=C/c1ccccc1,5%,1%,41%,-2%,8%[59 µM],-6%
C=CCN1CC[C@@]2(C)c3cc(O)ccc3CC1[C@@H]2C,2%,nt,29%,-2%,45µM*!,-24%
O=c1[nH]c(=S)[nH]c(O)c1N=Nc1cc(S(=O)(=O)Nc2ccc(Cl)cc2)ccc1Cl,35µM*,4%,40µM*,nt,?,35µM*
CSc1ccc(C(=O)C2CCCN(Cc3cccnc3)C2)cc1 (stereo not drawn),-5%,-8%,-25%,15%,2%,-30%
Cn1c(O)c(/C=C/C=Nc2ccccc2)c(=O)n(C)c1=S,-1%,-6%,24%,-11%,45µM*,-14%

# Screening results deposited in PubChem by National Center for Advancing Translational Sciences (NCATS).
